# Data published in PubChem BioAssay (NCATS).
# Inconclusive results are not listed. A call without a number means that no potency is given here. Calls of active or inactive are those of the source. Calls come from the whole dose curve; as a rule, active = well fitted cell-killing curve with a large enough effect; inconclusive = small, poorly fitted or top-dose-only effect, or effect the other way; inactive = flat fitted curve, though single readings scatter.
# Tested on: C33A
# Assay: Primary qHTS to identify gynecologic anti-cancer compounds using libraries of approved drugs and bioactive compounds (AID 1345084); note: nearly all actives have a fitted effect of over 55% in size
# Conditions: Gynecologic cancer cell panel viability, ATPlite luminescence, 48 h; series mostly up to 57.5 µM
# Outline: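 Cytotoxicity screen measuring ATP content by luciferase luminescence. Each compound is applied at five concentrations for 48 h at 37 C with 5% CO2.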
row,SMILES,Potency
1,C/C=C(\C)C(=O)O[C@H]1[C@@H](O[C@]2(COC(=O)CC(C)C)O[C@H](COC(=O)C(C)CC)[C@@H](OC(C)=O)[C@@H]2O)O[C@H](COC(C)=O)[C@@H](O)[C@@H]1O (some centres not stated),inactive
2,C=C(C(=O)O)C1CC2=C(C)CCCC2(C)C[C@@H]1O (some centres not stated),inactive
3,O=C(NCc1ccc(F)cc1)C(=O)c1c[nH]c2ccccc12,inactive
4,C/C(=C\C=C\C(C)C1CCC2(C)C3CCC4C(C)(C)C(=O)CCC45CC35CCC12C)C(=O)O (configuration not stated),inactive
5,C/C(=C\CCC(C)CCO)C(=O)OC1(C)CCC2C(C(=O)O)=COC(OC3OC(CO)C(O)C(O)C3O)C21 (configuration not stated),inactive
6,CC(=O)O[C@@H]1[C@@H](OC(=O)/C=C/c2ccccc2)[C@@H](OC(C)=O)[C@H](O[C@H]2[C@@H]3C=CO[C@@H](O[C@@H]4O[C@H](CO)[C@@H](O)[C@H](O)[C@H]4O)[C@@H]3[C@@]3(CO)O[C@@H]23)O[C@H]1C,inactive
7,CCN(CC)Cc1ccc(C(=O)N(CCc2ccccc2OC)[C@@H]2CCNC2)cc1,inactive
8,O=C1OCc2cc3cccc(O[C@@H]4O[C@H](CO)[C@@H](O)[C@H](O)[C@H]4O)c3c(O)c21,inactive
9,N#Cc1ccc(C(=O)N2CCC3(CC2)N=C(N)c2c(F)ccc(F)c2N3)cn1,inactive
10,CCCCc1ccc(C(=O)Nc2cc(-c3ccc(Cl)cc3)nn2-c2ccc(Cl)cc2)cc1,inactive
11,O=C(C(c1ccccc1)c1ccccc1)N1CCN(CC(O)COc2cccc3ncccc23)CC1 (configuration not stated),inactive
12,CC(C)c1cc2c(c(O)c1O)[C@@]13CCCC(C)(C)[C@@H]1[C@H](OC3=O)C2=O,inactive
